Screening results (PubChem)
Compounds with a hit are over-represented: about 2.6% of the library has one in this group of screens.
S16 viability: toxic to S16 Pmp22-F2sN Schwann cells | 43,000 compounds, 0.48% hits | AID 1508642 | S16 Pmp22-F2sN Schwann cells viability, CellTiter-Glo, 24 h | Potency, µM (series often up to 57.5 µM), usual class: cytotoxic; also: nearly all actives have a fitted effect of over 65% in size
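S16 Schwann cells carrying the Pmp22-F2sN reporter, seeded in 1536-well format, were exposed to library compounds for 24 h at 37C. Viability was read as CellTiter-Glo luminescence after 15 min at room temperature.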
pS6 MEF inh: inhibitors of mTORC1 signaling in Tsc2-/- p53-/- MEF cells. 44,000 compounds, 0.78% hits. Tsc2-/- p53-/- MEF, phospho-rpS6 immunofluorescence/PI, 24 h. AID 493208. Potency, µM (highest dose often 38.3 µM), most hits filed as inhibitors; also: nearly all actives have a fitted effect of over 50% in size
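Plate MEFs (Tsc2-/-, p53-/-, empty vector) in DMEM/10% FBS; after 24 h add compound, incubate 24 h at 37 degree Celsius; fix in PFA/TX-100, block, stain phospho-rpS6 and 10 uM PI; scan at 488 nm; report % positive cells.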
PMP22 txn: PMP22 gene transcription modulation; S16 Pmp22-F2sN Schwann cells, FLuc/NLuc coincidence luminescence, 24 h; Potency, µM (top dose mostly 57.5 µM), usual class: inhibitors; 43,000 compounds, 2% hits; active = clear falling dose curves in both reporters; inconclusive = both reporters move, but less clearly or upward; inactive = either reporter flat; the % is the NLuc reporter signal
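S16(c9) Schwann cells with FLuc/NLuc coincidence reporter in the Pmp22 3' UTR; compounds pin-transferred, 24 h at 37C. Dual-luciferase read: FLuc first, then NLuc after Stop&Glo, each 10 min at room temperature.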
OvCa metastasis: blocks SKOV3ip1 adhesion and invasion in omental model. Potency, µM (titrated, usually from 45.8 µM), most hits filed as inhibitors. SKOV3ip1-GFP adhesion/invasion on 3D omental model, fluorescence. 46,000 compounds, 0.1% hits; also: nearly all actives have a fitted effect of over 65% in size
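Adhesion/invasion was scored as fixed GFP-labeled SKOV3ip1 cell counts (488/509 nm), normalized to DMSO and tomatine controls. Cancer cells in serum-free medium, with four compound doses (0.36-46 umol/L), sat 2 hr at RT then 16 hr at 37 C on a 48 hr fibroblast/mesothelial/ECM culture.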
GALC G270D up: enhancers of human galactocerebrosidase G270D mutant activity in cells; P54803; 145M-Twi-hGALC-G270D cells (Twitcher mouse brain line with human GALC G270D), HMU-beta-Gal fluorescence, 48 h; AID 1159614; Potency, µM (series often up to 57.5 µM), hits mostly activators; 45,000 compounds, 0.1% hits; also: nearly all actives have a fitted effect of over 65% in size
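Mutant human GALC (G270D), stably expressed in a Twitcher mouse brain cell line lacking endogenous GALC, is measured in live-treated cells via 6-hexadecanoylamino-4-methylumbelliferyl-β-galactoside hydrolysis (0.1 mM final, pH 5.2) with fluorescent detection.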
NLuc saturating: counter-screen for PMP22 expression modulators: NanoLuc inhibition, saturating substrate; Secreted NLuc enzyme (filtered S16 cell medium), Nano-Glo luminescence; Potency, µM (top dose mostly 57.5 µM), most hits filed as inhibitors; shares compounds with PMP22 txn; AID 1508638; 690 compounds, 4% hits
NLuc Km ctr: counter-screen for PMP22 expression modulators: NanoLuc inhibition at Km; shares compounds with PMP22 txn; secreted NLuc enzyme, coelenterazine luminescence, Km conditions; Potency, µM (highest dose often 57.5 µM), hits mostly inhibitors; 690 compounds, 5% hits
FLuc counter: firefly luciferase enzyme inhibition artifact for PMP22 screen | shares compounds with PMP22 txn | purified P. pyralis FLuc, luminescence, 10 min | Potency, µM (top dose mostly 57.5 µM), actives largely listed as inhibitors | 690 tested, under 10 active
Target sequence (P08659 whole entry, looked up): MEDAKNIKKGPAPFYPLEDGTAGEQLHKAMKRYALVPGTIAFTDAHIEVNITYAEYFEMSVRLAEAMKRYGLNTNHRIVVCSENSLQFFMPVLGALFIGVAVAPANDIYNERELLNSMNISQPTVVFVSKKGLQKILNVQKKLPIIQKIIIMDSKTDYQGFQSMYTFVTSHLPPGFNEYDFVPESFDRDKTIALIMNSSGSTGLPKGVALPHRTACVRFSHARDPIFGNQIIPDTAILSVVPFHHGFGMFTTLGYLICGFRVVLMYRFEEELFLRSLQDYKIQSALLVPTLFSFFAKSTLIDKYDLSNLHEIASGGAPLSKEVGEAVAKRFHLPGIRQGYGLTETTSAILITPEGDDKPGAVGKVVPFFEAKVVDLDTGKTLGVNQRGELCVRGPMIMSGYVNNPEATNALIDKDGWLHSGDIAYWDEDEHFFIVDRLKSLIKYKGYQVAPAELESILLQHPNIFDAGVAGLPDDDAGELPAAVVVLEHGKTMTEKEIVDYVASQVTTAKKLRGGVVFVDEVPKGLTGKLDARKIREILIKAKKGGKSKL
S16 viab conf: confirmation of cytotoxicity in S16 Pmp22-F2sN Schwann cells (luciferase reporters placed in the Pmp22 gene); Potency, µM (top dose mostly 57.5 µM), usual class: cytotoxic; 690 compounds, 7% hits; AID 1508641; S16 Schwann cells viability, CellTiter-Glo ATP luminescence, 24 h; shares compounds with PMP22 txn
PMP22 txn cnf: PMP22 transcription modulation, confirmatory; shares compounds with PMP22 txn; S16 Schwann cells Pmp22-F2sN, dual luciferase, 24 h; Potency, µM (series often up to 57.5 µM), actives largely listed as inhibitors; 690 compounds, 22% hits; active = clear falling dose curves in both reporters; inconclusive = both reporters move, but less clearly or upward; inactive = either reporter flat; the % is the FLuc reporter signal
PMP22 prot conf: confirmation of modulators of rat PMP22 protein expression. S16 Schwann cells Pmp22-HiBiT, luminescence, 48 h. Potency, µM (top dose mostly 27.9 µM), most hits filed as inhibitors. shares compounds with PMP22 txn. 95 tested, under 10 active
Target sequence (P25094 whole entry, looked up): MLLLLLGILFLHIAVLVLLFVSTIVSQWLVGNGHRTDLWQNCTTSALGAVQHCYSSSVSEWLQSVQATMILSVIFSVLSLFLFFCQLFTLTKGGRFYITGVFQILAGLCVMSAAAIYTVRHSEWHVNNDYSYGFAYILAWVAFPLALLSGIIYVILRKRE
Numbers stand for hits; n = inactive; u = inconclusive; x = not tested or not shown. Unless noted, calls follow the shape of the dose curve; as a rule, active = well fitted curve in the direction sought with a large enough effect; inconclusive = small, poorly fitted or top-dose-only effect, or another doubt; inactive = no such curve, though single readings can be large; an effect the other way counts as inactive or inconclusive.

SMILES | S16 viability | pS6 MEF inh | PMP22 txn | OvCa metastasis | GALC G270D up | NLuc saturating | NLuc Km ctr | FLuc counter | S16 viab conf | PMP22 txn cnf | others
CCC(=O)N1CCc2cc(Br)cc(S(=O)(=O)N3CCC(C(=O)NC(C)(C)C)CC3)c21 | n | n | n | n | n | n | n | n | n | n
CCOC(=O)C1CCN(S(=O)(=O)c2cc(Br)cc3c2N(C(=O)CC)CC3)CC1 | n | n | n | n | n | x | x | x | x | x
CN(C(=O)c1ccc(F)cc1C(F)(F)F)C1CCN(c2nnc(-c3ccnn3C)c3ccccc23)CC1 | x | x | x | n | x | x | x | x | x | x
O=C1NC(=O)C(=Cc2ccc3nccc(-c4ccncc4)c3c2)S1 | x | x | x | n | x | x | x | x | x | x
CCn1c(=O)c2cc(C(=O)NC3CCC(C)CC3)sc2c2ccccc21 (centres undefined) | u | n | 17µM | n | n | u | n | n | n | n
CCN(CC)CCCNC(=O)c1ccc2c(c1)sc1nc(-c3ccc(C)cc3)cn12 | u | n | 10µM | u | n | u | u | 15µM | 15µM | 15µM
CCCCN(CC)C(=O)CSc1nc2n[nH]c(C)c2c(=N)n1-c1ccc(CC)cc1 | u | n | 16.8µM | n | n | u | u | n | n | u
O=S(=O)(NCc1ccccc1Cl)c1ccc(-c2cnc(C3CC3)o2)cc1 | u | n | u | n | n | x | x | x | x | x
O=C(CSc1nc2c(sc3ccccc32)c(=O)n1CCCC(=O)NC1CCCC1)Nc1ccc(F)cc1 | u | n | u | n | n | n | n | n | n | 11µM
CCCSc1ncc(Cl)c(C(=O)Nc2ccc(S(=O)(=O)N3CCCCC3C)cc2)n1 (centres undefined) | u | n | 11µM | n | n | n | n | n | n | u
Cc1cccc(C)c1NC(=O)CSc1nc(-c2cccs2)cc(C(F)(F)F)n1 | n | u | n | n | n | x | x | x | x | x
CCOc1ccc(C2=C(C(=O)CC)Sc3nncn3N2C(=O)CC)cc1 | u | u | u | n | n | x | x | x | x | x
COc1cc([C@@H]2c3cc4c(cc3[C@@H](O[C@@H]3O[C@@H]5CO[C@@H](C)O[C@@H]5[C@H](O)[C@@H]3O)[C@H]3COC(=O)[C@H]23)OCO4)cc(OC)c1O | x | x | x | n | x | x | x | x | x | x
CCc1ccc2ncc(C(=O)c3ccc(C)c(C)c3)c(N3CCC(C(N)=O)CC3)c2c1 | n | n | 13µM | n | n | 5.4µM | 7.7µM | n | n | u
CC(C)C[C@H](NC(=O)c1cc2ccccc2s1)C(=O)N1CCN(C(=O)[C@H](CO)NS(=O)(=O)c2ccc(Cl)cc2Cl)CC1 | x | x | x | n | x | x | x | x | x | x
COc1ccc(OC)c(NC(=O)Cn2c(=O)c3cccn3c3ccccc32)c1 | n | n | u | n | n | u | u | n | n | n
CCC(=O)C1=C(c2cccc([N+](=O)[O-])c2)N(C(=O)CC)n2c(nnc2-c2ccccc2)S1 | n | n | 3µM | n | n | u | u | n | n | 11µM | PMP22 prot conf=n
COc1ccc(OCc2ccc(-c3nc(C#N)c(N4CCC(C)CC4)o3)o2)cc1 | n | n | 6.7µM | n | n | n | n | n | n | n
COc1cc2c(=O)c(C(=O)c3ccc(C)c(C)c3)cn(Cc3ccccc3F)c2cc1OC | n | n | 17µM | n | n | 0.39µM | 0.48µM | n | n | u
O=C(c1c2c(nc3ccccc13)C(=O)N(C1CCCCC1)C2)N1CCN(c2ccc(F)cc2)CC1 | n | n | 10µM | n | n | n | n | n | n | n
CCOC(=O)C1CCN(c2nc3c(S(=O)(=O)c4ccc(C)c(C)c4)nnn3c3ccc(Cl)cc23)CC1 | n | n | n | n | n | x | x | x | x | x
COc1cccc(NC(=O)N(Cc2cn(C)c3ccccc23)C2CCCCC2)c1 | u | n | 10µM | n | n | u | u | n | n | u
COc1ccc(Cl)cc1NC(=O)Cn1c(=O)n(-c2ccc(C)cc2)c(=O)c2ccc(C(=O)NCc3ccccc3Cl)cc21 | n | n | 10µM | n | n | n | n | n | 30.6µM | 11.1µM
O=c1cc(CN2CCOCC2)occ1OCCCCCSc1ccnc2cc(C(F)(F)F)ccc12 | x | x | x | n | x | x | x | x | x | x
O=C(CSc1nc2c([nH]c3ccccc32)c(=O)n1-c1ccc(Cl)cc1)NC1CCCCC1 | u | n | 13µM | n | n | n | n | n | u | 17µM
SMILES | S16 viability | pS6 MEF inh | PMP22 txn | OvCa metastasis | GALC G270D up | NLuc saturating | NLuc Km ctr | FLuc counter | S16 viab conf | PMP22 txn cnf | others
Cc1ccccc1C(C(=O)NC1CCCC1)N(C(=O)Cn1cnc2ccccc21)c1cccc(F)c1 (centres undefined) | x | x | x | n | x | x | x | x | x | x
CCOc1cc(CNc2ccc(O)cc2)cc(Br)c1OCc1ccccc1 | u | n | 8.5µM | n | n | u | u | n | n | 15µM | PMP22 prot conf=n
CC(C)(C)c1cnc(CSc2cnc(NC(=O)C3CCNCC3)s2)o1 | x | x | x | n | x | x | x | x | x | x
Cc1cccc2c1-c1sc(C(=O)N(C)c3cccc(C(F)(F)F)c3)cc1CO2 | n | n | n | n | n | x | x | x | x | x
COc1ccc(-c2nc(S(=O)(=O)c3ccc(Cl)cc3)c(NCc3ccccc3)o2)cc1 | u | n | u | n | n | x | x | x | x | x
Cc1ccc(CNC(=O)c2ccc(Cn3c(=O)c4ccccc4n(CC(=O)Nc4ccc(C)cc4)c3=O)cc2)cc1 | u | n | u | n | n | x | x | x | x | x
COc1ccccc1Nc1c2c(nc3ccc(NC(=O)c4cccc(F)c4)cc13)CCCC2 | u | u | 10µM | u | n | n | n | n | 14µM | 12µM
CCCNC(=O)c1ccc2c(c1)sc1nc(-c3ccc(C)cc3)cn12 | n | n | n | n | n | x | x | x | x | x
COc1ccc(C(Nc2ccccn2)c2ccc3ccc(C)nc3c2O)cc1C (centres undefined) | u | n | u | n | n | x | x | x | x | x
CCn1c(=O)c2cc(C(=O)NCCCN3CCN(C)CC3)sc2c2ccccc21 | n | n | 11µM | n | n | n | n | n | n | n
CNC(=O)c1cc(COc2nnc(Nc3ccc(Cl)cc3)c3ccoc23)ccn1 | x | x | x | n | x | x | x | x | x | x
Cc1nc(N)sc1-c1ccnc(Nc2ccc(N3CCOCC3)cc2)n1 | x | x | x | n | x | x | x | x | x | x
